Most compounds without a hit are left out; they make up all but 1.7% or so of the library.
PTHR1 ag – PTHR1 (human) receptor agonism; HEK293 GP2 PTHR1 cells, GloSensor cAMP luminescence, 1 h; Q03431; Potency, µM (top dose mostly 115 µM), for the others: at the top dose activation, hits mostly activators; AID 743266; actives 0.075% (n = 410,000); also: nearly all actives have a fitted effect of over 55% in size
Target sequence (Q03431 whole entry, looked up): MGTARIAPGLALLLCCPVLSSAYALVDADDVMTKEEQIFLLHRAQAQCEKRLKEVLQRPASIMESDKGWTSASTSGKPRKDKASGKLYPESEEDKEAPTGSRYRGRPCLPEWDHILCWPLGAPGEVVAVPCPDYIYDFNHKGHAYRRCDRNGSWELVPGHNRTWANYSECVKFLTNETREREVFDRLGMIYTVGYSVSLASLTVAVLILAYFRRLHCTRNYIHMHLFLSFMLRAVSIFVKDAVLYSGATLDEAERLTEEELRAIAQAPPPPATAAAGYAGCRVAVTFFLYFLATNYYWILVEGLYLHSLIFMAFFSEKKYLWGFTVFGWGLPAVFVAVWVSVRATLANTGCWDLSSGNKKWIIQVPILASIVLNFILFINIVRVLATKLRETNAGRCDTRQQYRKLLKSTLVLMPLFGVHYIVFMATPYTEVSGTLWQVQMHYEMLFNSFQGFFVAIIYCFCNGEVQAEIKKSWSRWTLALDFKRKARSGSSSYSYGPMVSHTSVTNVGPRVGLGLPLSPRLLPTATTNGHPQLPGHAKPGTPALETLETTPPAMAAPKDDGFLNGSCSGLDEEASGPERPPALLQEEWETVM
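HEK-293-derived GP2 cells expressing PTHR1 and a GloSensor cAMP reporter, 3,000/well, plated overnight, given luciferin plus IBMX (each 0.5 mM as added) for 1 h at 37 °C, then compound for 1 h at 37 °C. Luminescence was read after 15 min at room temperature.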
GLP1R inv ag – GLP-1 receptor (human) inverse agonism. P43220. HEK293 GLP-1R CRE-luciferase, luminescence, 24 h; GLP-1R form is constitutively active. Potency, µM (titrated, usually from 38.3 µM), inactives show at the highest dose activity change, negative = inhibition, actives largely listed as inhibitors. actives 1.6% (n = 410,000). AID 624417; also: % is scaled to controls: 0 for no effect and ±100 for the full control effect; nearly all actives have a fitted effect of over 55% in size
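Using stably transfected HEK293 (constitutively active GLP-1R, cAMP-luciferase reporter), compounds were incubated 24 hr and luciferase measured by luminescence.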
GLP-1R agonist – activates the human GLP-1 receptor. P43220. HEK293 GLP-1R CRE-luciferase, luminescence, 4-6 h; cells express a hypersensitive GLP-1R form. Potency, µM (series often up to 45.6 µM), for inactives: at the highest dose activation, hits mostly activators. actives 0.007% (n = 380,000). AID 624172; also: % of control where 0% means no effect
GLP1R cytotox – cytotoxic in the GLP-1 receptor inverse agonist counter-screen; Potency, µM (titrated, usually from 38.3 µM), for inactives: top-dose activity change, negative = inhibition, most hits filed as inhibitors; actives 0.13% (n = 410,000); HEK293 cAMP-luciferase reporter cells, luminescence, 24 h;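 also: loss of luciferase light is scored as toxicity; % is scaled to controls: 0 for no effect and ±100 for the full control effect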
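A 23 nL compound transfer followed 12 hours of cell culture at 37 deg C; exposure then lasted 24 hr. Luciferase assay detection reagent was dispensed and plates read for luminescence after a 12 min room-temperature wait.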
The depositor's hits bear a star; [ ] = remark or other dose. Calls follow the shape of the dose curve; as a rule, active = well fitted curve in the direction sought with a large enough effect; inconclusive = small, poorly fitted or top-dose-only effect, or another doubt; inactive = no such curve, though single readings can be large; an effect the other way counts as inactive or inconclusive. Potency is read from the fitted curve at half-maximal effect.

How did Cc1ccc(Nc2cc(C)nc3ccccc23)c(C)c1 do in these assays?
PTHR1 ag: -5%; GLP1R inv ag: 10µM*; GLP-1R agonist: 6%; GLP1R cytotox: -61%

Results for CCOC(=O)c1c(S(=O)(=O)N2CCCC(C(=O)N3CCN(c4ccc(F)cc4)CC3)C2)c(C)n(C)c1C (stereo unspecified) ?
PTHR1 ag: inactive; GLP1R inv ag: -3%; GLP1R cytotox: -14%

What do the screens show for `COc1ccc(N2CCN(c3csc4ccccc4c3=O)CC2)cc1`?
PTHR1 ag: -5%; GLP1R inv ag: -2%; GLP1R cytotox: -12%

What do the screens show for `CCOC(=O)[C@H]1[C@H]2COc3ccc(Cl)cc3[C@@H]2N2C(=O)c3cc(F)c(F)cc3NC(=O)[C@@]12C`?
PTHR1 ag: -40%; GLP1R inv ag: 10µM*; GLP-1R agonist: 3%; GLP1R cytotox: 6%

How did Cc1ccccc1NC(=O)Nc1ccc(C(F)(F)F)cc1 do in these assays?
PTHR1 ag: -25%; GLP1R inv ag: 4.5µM*; GLP-1R agonist: 6%; GLP1R cytotox: -14%

How did CC(C)c1ccc(NC(=O)Cn2c(=O)n(CC3CCC(C(=O)NCCc4ccccc4)CC3)c(=O)c3ccccc32)cc1 (stereo unspecified) do in these assays?
PTHR1 ag: -20%; GLP1R inv ag: -6%; GLP-1R agonist: 1%; GLP1R cytotox: -1%

Results for CCc1cccc(CC)c1NC(=S)NCCc1c(C)[nH]c2ccc(C)cc12 ?
PTHR1 ag: 25%; GLP1R inv ag: 7.9µM*; GLP-1R agonist: -1%; GLP1R cytotox: -14%

How did N#C/C(=C\c1ccc(OCc2ccc(C(=O)O)cc2)cc1)C(=O)N1CCOCC1 do in these assays?
PTHR1 ag: -36%; GLP1R inv ag: 1µM*; GLP-1R agonist: -4%; GLP1R cytotox: -15%

Results for NC(=S)N=Nc1c(O)n(CCCl)c2ccc(Cl)cc12 ?
PTHR1 ag: -15%; GLP1R inv ag: inconclusive; GLP-1R agonist: 26%; GLP1R cytotox: 1.3µM*

What do the screens show for `COc1ccc(OC)c(NC(=O)Cn2nc3c(cc2=O)CCCC3)c1`?
PTHR1 ag: inconclusive; GLP1R inv ag: 6%; GLP-1R agonist: 0%; GLP1R cytotox: 4%

How did Cc1ccc(C(=O)Nc2cc(C(C)C)c(O)c(C(C)C)c2)cc1 do in these assays?
PTHR1 ag: inactive; GLP1R inv ag: 4.5µM*; GLP-1R agonist: -12%; GLP1R cytotox: 3%

What do the screens show for `Cc1cccc(C(=O)Nc2ccc(NC(=O)c3cccc(C)c3)cc2)c1`?
PTHR1 ag: 7%; GLP1R inv ag: -14%; GLP-1R agonist: 2%; GLP1R cytotox: -10%

What do the screens show for `C=CS(=O)(=O)O`?
GLP-1R agonist: -4%

Results for COc1ccc(-c2nc3sc(CCNC(=O)C(=O)Nc4c(C)cccc4C)c(C)n3n2)cc1 ?
PTHR1 ag: -9%; GLP1R inv ag: -1%; GLP1R cytotox: -11%

Results for Cc1cccc(Nc2cc(C)nc3ccccc23)c1 ?
PTHR1 ag: -3%; GLP1R inv ag: -11%; GLP-1R agonist: 10%; GLP1R cytotox: -28%

How did Cc1cccc(COC[C@H](Cc2ccccc2)N2CCN(C(=O)c3cc(Cl)cc(Cl)c3)CCC2=O)c1 do in these assays?
PTHR1 ag: -33%; GLP1R inv ag: 11µM*; GLP-1R agonist: -2%; GLP1R cytotox: inconclusive

What do the screens show for `C/C(=N\Nc1nc2ccccc2s1)c1ccc(Br)s1`?
PTHR1 ag: -32%; GLP1R inv ag: 10µM*; GLP-1R agonist: 13%; GLP1R cytotox: inconclusive

Results for COc1cc(C(=O)N2CCc3c([nH]c4ccccc34)C2c2ccc(F)cc2)cc(OC)c1OC (stereo unspecified) ?
PTHR1 ag: -17%; GLP1R inv ag: inconclusive; GLP1R cytotox: 0%

What do the screens show for `CC(CN1CCOCC1)C(Cc1ccccc1)(Cc1ccccc1)C(=O)N1CCCC1` (stereo unspecified)?
GLP-1R agonist: -5%[110 µM]

How did CCN(CC)CCn1c2c(c(SCC(=O)Nc3cccc(C(F)(F)F)c3)nc1=O)CCC2 do in these assays?
PTHR1 ag: -12%; GLP1R inv ag: 8%; GLP1R cytotox: 0%

What do the screens show for `CN1CCN(S(=O)(=O)c2ccc(Cl)cc2)CC1`?
PTHR1 ag: -41%; GLP1R inv ag: 1%; GLP-1R agonist: -6%; GLP1R cytotox: -9%

What do the screens show for `O=c1c(-c2cc3ccccc3[nH]2)nc2ccccc2n1C(CCc1ccccc1)c1nc2ccccc2[nH]1` (stereo unspecified)?
PTHR1 ag: -14%; GLP1R inv ag: 3.2µM*; GLP1R cytotox: inactive

How did O=C(Oc1ccc(Cl)c2cccnc12)c1cccc([N+](=O)[O-])c1 do in these assays?
PTHR1 ag: inactive; GLP1R inv ag: 5µM*; GLP-1R agonist: 27%; GLP1R cytotox: inconclusive

Results for COc1ccc(-c2noc(-c3ccc(NC(C)c4ccccc4)c([N+](=O)[O-])c3)n2)cc1OC (stereo unspecified) ?
PTHR1 ag: inactive; GLP1R inv ag: 3%; GLP1R cytotox: -1%

How did O=C1c2ccccc2C(=O)c2cc(N3CCCCC3)ccc21 do in these assays?
PTHR1 ag: -46%; GLP1R inv ag: -44%; GLP-1R agonist: 0%; GLP1R cytotox: -6%

How did COc1ccc(C2CC(c3ccc(F)cc3)=NN2c2ccccc2)cc1OC (stereo unspecified) do in these assays?
PTHR1 ag: -11%; GLP1R inv ag: 10µM*; GLP-1R agonist: 7%; GLP1R cytotox: 9%

How did CC1C(=O)CC(c2ccc([N+](=O)[O-])cc2)NC1c1ccc([N+](=O)[O-])cc1 (stereo unspecified) do in these assays?
PTHR1 ag: inactive; GLP1R inv ag: 8.9µM*; GLP-1R agonist: 1%; GLP1R cytotox: -5%

What do the screens show for `CC1CC(C)(C)NC(=S)N1CCCC(=O)Nc1ccc(Br)cc1` (stereo unspecified)?
PTHR1 ag: -6%; GLP1R inv ag: 10µM*; GLP-1R agonist: 5%; GLP1R cytotox: 11µM*

Results for Cn1c(C(O)c2ccc(Br)cc2)nc(Cl)c1Cl (stereo unspecified) ?
PTHR1 ag: -1%; GLP1R inv ag: inconclusive; GLP-1R agonist: 7%; GLP1R cytotox: 7%

How did CCC(CC)NCc1ccc2c(c1)c1ccccc1n2CC do in these assays?
PTHR1 ag: inactive; GLP1R inv ag: 4.5µM*; GLP-1R agonist: -5%; GLP1R cytotox: inconclusive

Results for O=C(O)c1cccc(S(=O)(=O)Nc2ccccc2-c2ccccc2)c1 ?
PTHR1 ag: inactive; GLP1R inv ag: -4%; GLP-1R agonist: 1%; GLP1R cytotox: 13%

Results for Cc1ccc(C)c(N2CCN(C(=O)C3CCN(S(=O)(=O)c4c(C)noc4C)CC3)CC2)c1 ?
PTHR1 ag: -29%; GLP1R inv ag: 11µM*; GLP-1R agonist: 1%; GLP1R cytotox: -14%

Source: PubChem BioAssay (National Center for Advancing Translational Sciences (NCATS))
